Shown are actives, neighbours in structure and some others; about 5.3% of the full set was active somewhere.
VACV mCherry inh: vaccinia inhibition (mCherry reporter); Vaccinia virus mCherry reporter infection, fluorescence; Potency, µM (highest dose often 36.5 µM), most hits filed as inhibitors; hit rate 0.63% among 310,000; AID 720579; calls by dose curve; tested in A549 cells; note: nearly all actives have a fitted effect of over 35% in size
Marburg entry inh: inhibitors of Marburg virus binding or cell entry | hit rate 1.8% among 300,000 | Marburg virus pseudotyped entry inhibition, cell reporter | Potency, µM (doses to about 37.8 µM), most hits filed as inhibitors | AID 540276; calls by dose curve; tested in HEK293 cells
LASV entry inh: blocks Lassa virus binding to or entry into cells; hit rate 1.2% among 300,000; Potency, µM (titrated, usually from 37.9 µM), usual class: inhibitors; Lassa virus pseudotype entry inhibition, cell reporter; calls by dose curve; tested in HEK293 cells; note: nearly all actives have a fitted effect of over 50% in size
HCV inh: inhibitors of hepatitis C virus infection; Huh7.5.1 HCVcc-Cre infection, luciferase reporter, 44 h; Potency, µM (top dose mostly 41.8 µM), hits mostly inhibitors; hit rate 3.4% among 340,000; AID 651820; active = well fitted inhibition curve with a large enough effect; inconclusive = small, poorly fitted or top-dose-only effect, or another doubt; inactive = no such curve, though single readings can be large or run the other way
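Infectious HCV cell culture screen: compound-treated cells (1,000/well, pre-plated 4 h) are infected with HCVcc-Cre at roughly 0.5 moi and grown 44 h. Infection is quantified by luciferase signal after 15 min substrate incubation at room temperature.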
Vaccinia Venus: vaccinia inhibition (Venus reporter); Vaccinia virus Venus reporter expression, fluorescence; Potency, µM (top dose mostly 36.5 µM), usual class: inhibitors; hit rate 0.46% among 330,000; AID 720580; calls by dose curve; tested in A549 cells; note: nearly all actives have a fitted effect of over 30% in size
FMDV antiviral: antivirals against foot and mouth disease virus; FMDV antiviral cell-based qHTS; hit rate 1.2% among 410,000; Potency, µM (series often up to 57.9 µM), hits mostly inhibitors; calls by dose curve; tested in HEK293T cells; note: read-out not given here; nearly all actives have a fitted effect of over 45% in size
Large screens that a line does not name were inactive; ! = not confirmed by another sample.

Cc1ccc(C)c(S(=O)(=O)N2CCCCC2CCNC(=O)C(=O)NCc2ccco2)c1 (configuration not stated)	VACV mCherry inh inconclusive, Marburg entry inh inconclusive, HCV inh 11µM, Vaccinia Venus inconclusive, FMDV antiviral inconclusive
CCCOc1ccc(C(=O)NCCN2CCOCC2)cc1	none
COc1ccc(C(=O)NC(c2ccc(Cl)cc2)c2cc(Cl)c3cccnc3c2O)cc1 (configuration not stated)	VACV mCherry inh 10µM, Vaccinia Venus inconclusive (no result: Marburg entry inh, HCV inh)
CN(C(=O)c1cnn(-c2nccc(-c3ccccc3C(F)(F)F)n2)c1C1CC1)C1CCOC1 (configuration not stated)	none (no result: Marburg entry inh, LASV entry inh, HCV inh)
O=C(Cc1ccc(Cl)cc1)Nc1ccncc1	Marburg entry inh inconclusive, HCV inh 10µM, FMDV antiviral inconclusive
CCOC(=O)c1cc2c(=Cc3ccc(N(C)C)cc3)c3ccccc3n2[n+]1C	Marburg entry inh inconclusive, LASV entry inh 11µM, HCV inh inconclusive, FMDV antiviral 18µM
Cc1cc(C)cc(NC(=O)C(=O)NCC(c2cccnc2)N2CCN(c3ccccc3)CC2)c1 (configuration not stated)	none (no result: Marburg entry inh, HCV inh)
COc1ccc(C2/C=C\CC(OCc3ccccc3)CC(=O)N2Cc2cccc(F)c2)cc1 (configuration not stated)	Vaccinia Venus inconclusive (no result: Marburg entry inh, LASV entry inh)
COc1ccc(Nc2nc(-c3ccccc3F)nc3ccccc23)cc1OC	LASV entry inh inconclusive, HCV inh 25µM, FMDV antiviral inconclusive (no result: Marburg entry inh)
CCn1c(-c2nonc2N)nc2cnc(Oc3cccc(NC(=O)c4ccc(OCCN5CCOCC5)cc4)c3)cc21	LASV entry inh 20µM (no result: VACV mCherry inh, Marburg entry inh, HCV inh, Vaccinia Venus, FMDV antiviral)
Oc1ccc(Nc2nc(-c3ccccc3F)nc3ccccc23)cc1	HCV inh inconclusive (no result: VACV mCherry inh, Marburg entry inh, LASV entry inh, Vaccinia Venus)
CC(C)(C)OC(=O)N[C@@H](Cc1ccccc1)c1nnc(SCC(N)=O)o1	none (no result: VACV mCherry inh, Marburg entry inh, LASV entry inh, Vaccinia Venus)
COc1ccc2[nH]c(=O)c(CN(C(=O)c3cccc(Cl)c3)c3cccc(C)c3)cc2c1	none (no result: HCV inh)
C[C@@H]1O[C@@H](O[C@H]2C[C@@H](O)[C@]3(CO)[C@H]4[C@H](O)C[C@]5(C)[C@@H]([C@@H]6COC(=O)C6)CC[C@]5(O)[C@@H]4CC[C@]3(O)C2)[C@H](O)[C@H](O)[C@H]1O	Marburg entry inh 0.32µM (no result: VACV mCherry inh, LASV entry inh, HCV inh, Vaccinia Venus, FMDV antiviral)
COc1cc(OCc2ccccc2)c(OC)c(OCc2ccccc2)c1	VACV mCherry inh inconclusive, Marburg entry inh inconclusive, HCV inh 10µM
CCc1cc2c(nc1CC)CCN(CC/C(C)=N/O[C@H](C)c1cn([C@H](CO)Cc3ccccc3)nn1)C2	none (no result: VACV mCherry inh, LASV entry inh, HCV inh, Vaccinia Venus, FMDV antiviral)
CCC(=O)/C=C1/Sc2ccc(OC)cc2N1CCO	none
CCN(/C(N)=N/c1nc(C)cc(C)n1)c1ccccc1	none
COc1ccc(Nc2nc(-c3ccccc3)nc3ccccc23)c(OC)c1	VACV mCherry inh inconclusive, Marburg entry inh inconclusive, HCV inh 2µM
COc1ccc(C(=O)N2CCc3cc4c(cc3C2C)OCCCO4)cc1 (configuration not stated)	HCV inh 1.6µM, FMDV antiviral inconclusive (no result: Marburg entry inh, LASV entry inh)
COC(=O)Cc1ccc2sc(-c3ccccc3)nc2c1	Marburg entry inh 8.2µM, LASV entry inh inconclusive, HCV inh inconclusive
CC(=O)c1cccc(NC(=O)CSc2nnc3ccc(-c4ccc(Cl)cc4)nn23)c1	none (no result: Marburg entry inh, HCV inh)
C/C(=N\N1CCCCC1c1cccnc1)c1c(O)n(C2CCCCC2)c(=S)[nH]c1=O (configuration not stated)	VACV mCherry inh inconclusive, Marburg entry inh 15µM, LASV entry inh inconclusive, HCV inh inconclusive
Cc1c(C(=O)Nc2ccccc2F)sc2ncnc(N(C)C3CCCCC3)c12	none (no result: Marburg entry inh, HCV inh)
COc1ccc(-n2c3c(cc(C(=O)N4CCCCC4)c2=O)C(=O)CC(C)(C)C3)cc1	VACV mCherry inh inconclusive, LASV entry inh inconclusive, Vaccinia Venus 14µM
Cc1nc(-c2ccccn2)nc(N(C)c2ccccc2)c1Cl	HCV inh 10µM (no result: VACV mCherry inh, Marburg entry inh, LASV entry inh, Vaccinia Venus)

Screening data deposited in PubChem BioAssay by National Center for Advancing Translational Sciences (NCATS).
